Compounds with a hit are over-represented: about 12% of the library has one in this group of screens.
Sfp inh – blocks B. subtilis Sfp PPTase activity; AID 1490; 310,000 tested, 3.5% active; Potency, µM, inactives show largest response in the series, negative = inhibition, usual class: inhibitors; Biochemical Sfp PPTase activity, qHTS; Q9F4F7;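 note: the enzyme is Sfp with the accession as filed and its product quenches rhodamine fluorescence; 0% = enzyme reaction without inhibitor and -100% = no enzyme wells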
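Buffer: 50 mM Hepes-Na pH 7.6, 10 mM MgCl2, 0.01% Nonidet P-40, 0.01% BSA. Enzyme 15 nM, pre-exposed to compound 15 min; substrates then added and fluorescence change tracked over 30 min.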
HP1b binding inh – blocks HP1-beta chromodomain binding to methylated histone tails; AlphaScreen HP1-beta / biotin-H3K9me3 peptide binding; Potency, µM (titrated, usually from 114 µM), for inactives: top-dose activity change, negative = inhibition, usual class: inhibitors; 390,000 tested, 0.56% active; AID 540317; note: nearly all actives have a fitted effect of over 70% in size
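HP1-beta protein (50 nM final) preincubated 30 min at room temperature with biotinylated H3(1-18)K9me3 peptide (50 nM) in PBS pH 7.4, 0.01% Tween-20, then compound added for 30 min. AlphaScreen streptavidin donor/nickel chelate acceptor beads (10 ug/mL final), 30 min dark, luminescence read.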
JMJD2A Tudor – JMJD2A Tudor domain (human) inhibition; O75164; AlphaScreen JMJD2A-Tudor / H3K4me3 peptide binding; Potency, µM (highest dose often 114 µM), without a hit: top-dose activity change, negative = inhibition, most hits filed as inhibitors; 390,000 tested, 4.4% active; AID 504339; note: % is set by controls: 0 for no effect and ±100 for the full control effect; nearly all actives have a fitted effect of over 50% in size
G9a block – blocks human histone lysine methyltransferase G9a; 350,000 tested, 8.8% active; Potency, µM (highest dose often 102 µM), inactives show at the top dose activity, negative = inhibition, actives largely listed as inhibitors; G9a H3K9 monomethylation, AlphaScreen, 2 h; note: % is set by controls: 0 for no effect and ±100 for the full control effect; nearly all actives have a fitted effect of over 75% in size
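AlphaScreen read-out: biotin-H3K9 peptide (500 nM) methylation by 20 nM enzyme with 20 uM SAM, 2 h at room temperature after 15 min compound preincubation; anti-monomethyl H3K9 antibody plus donor/acceptor beads, 10 min dark.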
L3MBTL1 block – inhibitors of human L3MBTL1. 230,000 tested, 0.66% active. AID 485360. Q9Y468. AlphaScreen L3MBTL1–H3K9me1 peptide binding. Potency, µM (top dose mostly 57.1 µM), for the others: top-dose activity, negative = inhibition, actives largely listed as inhibitors; note: % is set by controls: 0 for no effect and ±100 for the full control effect; nearly all actives have a fitted effect of over 60% in size
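AlphaScreen assay: L3MBTL1 (50 nM final) was preincubated 30 min at room temperature with biotinylated H3(1-15)K9me1 peptide (75 nM final), then 30 min with library compounds; streptavidin donor and nickel chelate acceptor beads (10 ug/mL final) added, 30 min dark.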
BAZ2B inh – blocks human BAZ2B; Q9UIF8; AlphaScreen BAZ2B-H3K14Ac peptide displacement; Potency, µM (top dose mostly 114 µM), for inactives: at the top dose activity change, negative = inhibition, most hits filed as inhibitors; 360,000 tested, 4.4% active; AID 504333; note: % is set by controls: 0 for no effect and ±100 for the full control effect; nearly all actives have a fitted effect of over 60% in size
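Protein-peptide AlphaScreen: BAZ2B 50 nM, b-H3K14Ac 50 nM, 1x PBS pH 7.4 + 0.01% Tween-20. Preincubation 30 min RT; cpd 30 min RT (top 110 uM); beads 20 min RT, light-protected.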
Numbers without * were called inactive; ? = inconclusive; · = no result given; [ ] = dose if it differs, or a comment. Calls come from the whole dose curve; as a rule, active = well fitted curve in the direction sought with a large enough effect; inconclusive = small, poorly fitted or top-dose-only effect, or another doubt; inactive = no such curve, though single readings can be large; an effect the other way counts as inactive or inconclusive. Potency is the fitted concentration of half-maximal effect.

SMILES	Sfp inh	HP1b binding inh	JMJD2A Tudor	G9a block	L3MBTL1 block	BAZ2B inh
COc1ccccc1-c1ccc2ncnc(NCCN3CCOCC3)c2c1	9.9%	·	·	0.0%[0.501 µM]	·	·
CCc1ccccc1N(CC(=O)N1CCN(c2ccc(F)cc2)CC1)S(C)(=O)=O	14.6%	19.6%	?	79.4µM*	-0.4%	-10.2%
O=[N+]([O-])c1ccc(-c2ccc(/C=N/Nc3nc(NCc4ccccc4)nc(N4CCOCC4)n3)o2)cc1	13.5%	-1.2%	-31.9%	25.1µM*	-22.5%	?
COC(=O)c1ccc(OCc2nn[nH]n2)cc1	16.7%	27.6%	-12.3%	-4.9%	5.3%	-18.2%
COc1ccc(CCNC(=O)c2cnc3sc(N4CCOCC4)nn3c2=O)cc1	·	28.9%	-4.0%	-5.2%[59 µM]	·	-3.9%
Cn1c2ccccc2c(=O)c2c(=O)n(Cc3ccco3)c(-c3ccc(F)cc3)nc21	?	26.2%	-24.1%	?	-19.2%	-23.9%
CC(=O)Nc1ccc(NS(=O)(=O)c2cc(-c3n[nH]c(=O)c4ccccc34)ccc2C)cc1	14.1%	3.1%	-16.9%	-26.5%	-10.2%	79.4µM*
O=C(c1ccc2c(c1)N(Cc1ccccc1F)C(=O)c1ccccc1S2(=O)=O)N1CCN(c2ccccc2F)CC1	·	19.3%	-16.8%	-6.3%[59 µM]	·	-24.1%
O=[N+]([O-])c1ccc(/C=N/Nc2nc(N3CCCCC3)nc(N3CCCCC3)n2)cc1	-19.9%	3.5%	?	·	5.6%	?
COc1ccc(OC)c(C(=O)NC(CC(N)=O)c2ccc(NCCOc3ccccc3)c([N+](=O)[O-])c2)c1 (stereo unspecified)	-4.5%	-1.2%	?	·	-14.4%	?
CN(CC(=O)Nc1ccccc1Cl)C(=O)Cn1cc(C(F)(F)F)ccc1=O	·	31.2%	-4.9%	-8.9%[2.33 µM]	-12.2%	4.4%
C/C(=N\NC(=O)c1cc(O)ccc1O)c1cccc(NC(=O)c2cccc(Cl)c2)c1	?	-1.4%	?	?	·	?
O=C(COc1ccccc1Cl)NC(=S)Nc1ccccc1N1CCCC1	2.7%	5.2%	?	39.8µM*	·	20µM*
CCOC(=O)/C(C#N)=C1\CC2CCC1(C)C2(C)C (stereo unspecified)	39.8µM*	?	-5.1%	3.16µM*	·	0.4%
COc1ccc(Cn2ncc3c4sc(C)cc4n(C)c3c2=O)cc1F	·	·	-3.4%	·	·	·
C=C(c1ccccc1)c1ccc(N(C)C)cc1	-10.6%	?	44.7µM*	16.8%[2.33 µM]	·	?
CCOc1ccc(S(=O)(=O)N2CCN(C(=O)C3CSC4(C)CCC(=O)N34)CC2)cc1 (stereo unspecified)	·	34.1%	-1.5%	-22.3%[12.7 µM]	-0.6%	10.3%
COc1cc(Cl)c(C)cc1Nc1ncnc2c1nc1n2CCCC1	·	22.8%	-10.9%	-10.3%[59 µM]	·	3.6%
N[C@H](C(=O)O)[C@H](Cc1ccccc1)C(=O)O	·	·	·	7.08µM*	·	·
Cc1cc(C)cc(N2CC(C(=O)OCC(=O)Nc3cc(C)on3)CC2=O)c1 (stereo unspecified)	1.9%	11.8%	-2.8%	50.1µM*	·	-9.0%
COc1ccc(C(=S)N2CCN(S(=O)(=O)c3ccccc3)CC2)cc1	6.3%	58.4%	24.1%	12.7%	·	-22.9%
CN(C)CCCN(C(=O)c1ccc(S(=O)(=O)N2CCCC2)cc1)c1nc2ccc(Br)cc2s1	-13.4%	14.2%	?	50.1µM*	·	?
CCOc1ccc(CN2CCc3nc(N4CCN(c5ccccn5)CC4)ncc3C2)cc1OC	·	17.0%	89.1µM*	?	·	79.4µM*
CC(=O)Nc1ccc(NC(=O)CCCSc2nc3ccccc3[nH]2)cc1	-19.2%	10.3%	-5.0%	10.1%[12.7 µM]	·	-17.3%
O=c1cc(-c2ccc(O)cc2)oc2cc(OC3OC(CO)C(O)C(O)[C@H]3O[C@@H]3OC[C@@](O)(CO)C3O)cc(O)c12 (stereo partly specified)	-6.2%	·	·	·	·	·
SMILES	Sfp inh	HP1b binding inh	JMJD2A Tudor	G9a block	L3MBTL1 block	BAZ2B inh
Cn1ncc(Cl)c1C(=O)Nc1nc2ccc(Cl)cc2s1	-24.1%	-16.2%	-9.9%	7.94µM*	8.9%	-4.0%
CCOC(=O)N1CCC(Nc2cccc(SC)c2)CC1	56.2µM*	-11.7%	?	?	-2.9%	?
Cc1ccccc1CSc1cn(CC(=O)N2CCCCCC2)c2ccccc12	·	43.9%	-4.4%	0.5%[59 µM]	·	-20.0%
CCCN(CCC)C(=O)c1ccc2c(=O)n(Cc3ccco3)c(=S)[nH]c2c1	12.6µM*	0.8%	-36.0%	?	-14.7%	-35.1%
COc1ccc(CC(=O)Nc2nc(-c3ccncc3)cs2)cc1	-15.4%	25.1%	-18.3%	39.8µM*	-2.2%	-14.0%
O=C(N/N=C/c1sc2ccccc2c1O)c1cccc2ccccc12	1.2%	-37.2%	79.4µM*	5.8%[59 µM]	-12.9%	44.7µM*
Cc1ccc(C(=O)NC(=S)Nc2ccc(N3CCOCC3)cc2)cc1C	1.1%	?	50.1µM*	?	-17.5%[11.4 µM]	20µM*
COC(=O)N/N=C(\C)c1ccc(-n2ccnc2)cc1	12.2%	44.2%	9.3%	10.9%	-7.7%	-7.1%
CC(=O)Oc1ccc(-n2c(=O)c3ccccc3c3ccccc3c2=O)cc1	20.1%	-0.5%	-10.6%	-33.9%	0.5%	-22.6%
CCOc1ccccc1OCCCC(=O)N(CC)CC(=O)Nc1ccc(NC(C)=O)cc1	·	13.5%	-9.7%	50.1µM*	-6.4%	8.5%
Cc1ccc2c(c1)c1c3n2CCN(C=O)C3CCC1 (stereo unspecified)	1.6%	-15.5%	?	50.1µM*	-14.1%	?
Cc1ccc(S(=O)(=O)Nc2c(NC3CCCCC3)c3ccccc3oc2=O)cc1C	5.7%	12.9%[57 µM]	-12.8%	·	·	-0.2%
Cc1c(C#N)c(O)n(CCO)c(=O)c1N=Nc1ccc2c(c1)COC2=O	11.7%	-18.0%	-34.4%	50.1µM*	·	-17.5%
COC(=O)c1ccc(CSc2nc3ccccc3c(=O)n2-c2ccccc2)o1	-8.9%	25.7%	-20.8%	15.8µM*	·	-24.5%
COc1ccc(N2CCN(C(=O)c3cccc(N4C(=O)C5C6C=CC(C6)C5C4=O)c3)CC2)cc1 (stereo unspecified)	12.3%	32.2%	-18.8%	-37.3%[59 µM]	·	-22.0%
O=C(NNC(=S)NC(=O)c1ccc(Br)cc1)c1cccc([N+](=O)[O-])c1	-5.9%	19.9%	-25.2%	35.5µM*	·	7.0%
CCc1c(C(=O)NCCc2ccc(N3CCCCC3)cc2)[nH]c2ccc(Cl)cc12	·	·	·	28.2µM*	·	·
COc1ccc(C)cc1NC(=O)NCc1cccn1Cc1ccccc1	·	60.2%	-31.7%	4.7%[59 µM]	·	-15.8%

Compound activity (PubChem)
